According to the OligoGym collection:

biological target: UNC5D; test: pooled miR-30 sensor sort-seq; sequence = guide strand; conditions: shRNA
Also: reference of the scale not given here.

Sequence | sensor-assay potency score (higher = more potent)
TAGATCAACACGTGTCTCCTAG | 1.06
TTAAAATGTATCAAACATCTAA | 0.16
TACATTTCTATAGAAATCCTAT | -0.569
TAGATAACTAGATCAACACGTG | -0.0609
TTGACAATAATCTTGTCTCATC | -0.801
TTAGTCTACCAGGACATCTTGT | -0.288
TAAATTAACTTTATGATGCTAC | -0.135
TTGTCCTACATCATAAGCCTTT | -0.645
TTAGAAAAAACAACTTTCCGTA | 0.101
TAACCAACCTCTAAGTAGCTGA | 0.224

biological target: UPK1A; test: as above; conditions: shRNA

Sequence | sensor-assay potency score (higher = more potent)
TAGCTGTCGATGGCGTGGCCGA | -1.49
TTGGTGAACAGGTAGTCCATGT | -0.409
TACGTGAGGACCATGGACCGGC | 0.148
TAGGACGTGATGCAGGAGGCGC | -1.09
TCTTGCTCAATCATGACGCGGT | 0.151
TATGGTCTCAGCAAACAGGGAC | -0.387
ATGGCTATCAGCATGACCGGGA | -0.114
TACTGGTCGGCTGTCACCCATA | -1.44
TAGAAGGTCAGCATCTGCTTGG | -0.08
TTGGACACCATGTAGTCACGGT | 0.419
TAGCAGGCCCACCACAACTGGA | -1.8
